Screening results deposited in PubChem BioAssay by National Center for Advancing Translational Sciences (NCATS).
Rows were chosen to be rich in hits. Some 6.6% of all compounds tested hit in one or more screens of this group.
KB-V1 cytotox = KB-V1 MDR subline cytotoxicity | KB-V1 MDR cells viability, CellTiter-Glo, 72 h | Potency, µM (series often up to 46.1 µM), usual class: cytotoxic | actives 3.4% (n = 400,000) | AID 1347076; also: nearly all actives have a fitted effect of over 60% in size
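In this primary screen, KB-V1 cells overexpressing P-gp are incubated with library compounds (lowest to highest concentration) for 72 h at 37 degrees C before a luminescent ATP viability read.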
HT1080 IDH1KD tx = kills HT-1080 cells with IDH1 knockdown | HT-1080 IDH1 knockdown viability, ATP luminescence, 48 h | Potency, µM (top dose mostly 46.1 µM), most hits filed as cytotoxic | AID 686971 | actives 2% (n = 360,000)
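Cytotoxicity counter-line: IDH1KD HT-1080, 48 h, CellTiter-Glo. Curves classed by r2, magnitude and activity.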
TGFb inhibitor = TGF-b pathway inhibition | HepG2 CAGA-GFP TGF-b/SMAD3 reporter, GFP fluorescence, 18 h; TGF-beta stimulated, 500 pg/mL final | Potency, µM (doses to about 46.1 µM), usual class: inhibitors | actives 1.2% (n = 410,000) | AID 588855; also: nearly all actives have a fitted effect of over 65% in size
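TGF-beta reporter screen: HEPG2 CAGA-GFP, 1% FBS, 500 pg/mL TGF-beta final, 18 h; per-cell GFP summed per well; curves fitted and categorized by class.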
KB-3-1 cytotox = KB-3-1 parental cell cytotoxicity; KB-3-1 viability, CellTiter-Glo ATP luminescence, 72 h; actives 1.4% (n = 400,000); Potency, µM (top dose mostly 46.1 µM), hits mostly cytotoxic; also: nearly all actives have a fitted effect of over 60% in size
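Luminescent ATP read-out (CellTiter-Glo) measures survival of drug-naive KB-3-1 cells after 72 h compound exposure at 37 °C. Titration series was screened from lowest to highest concentration, with DMSO vehicle plates as background controls.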
HepG2 tox = kills HepG2 cells in TGF-b inhibitor counter-screen; HepG2 CAGA-GFP viability, ATP luminescence, 18 h; Potency, µM (highest dose often 46.1 µM), most hits filed as cytotoxic; actives 0.76% (n = 410,000)
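CellTiter-Glo luminescence gave cytotoxicity after 18 hours at 37 degrees C. The cells were HepG2 CAGA-GFP in 1% FBS DMEM, stimulated with 500 pg/mL TGF-beta after compound addition. %Activity was normalised to no-cell wells (complete cell-killing) and DMSO (no toxicity), and curves were fitted and classified.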
HT1080NT lethal = kills 2HG-producing HT-1080-NT fibrosarcoma cells. HT-1080-NT fibrosarcoma viability, CellTiter-Glo ATP luminescence, 48 h. Potency, µM (top dose mostly 46.1 µM), actives largely listed as cytotoxic. actives 1.6% (n = 360,000). AID 686970;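 also: NT is the 2HG producing partner of a matched IDH1 knockdown line; nearly all actives have a fitted effect of over 55% in size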
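Compounds were tested in concentration-response format on HT-1080-NT cells for 48 hours at 37 degrees C. Cell viability came from CellTiter-Glo luminescence; curves were classified by r2, response magnitude and activity.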
A number is an active result; i = inactive; ? = inconclusive; nt = no result shown. Calls follow the shape of the dose curve; as a rule, active = well fitted curve in the direction sought with a large enough effect; inconclusive = small, poorly fitted or top-dose-only effect, or another doubt; inactive = no such curve, though single readings can be large; an effect the other way counts as inactive or inconclusive.

SMILES	KB-V1 cytotox	HT1080 IDH1KD tx	TGFb inhibitor	KB-3-1 cytotox	HepG2 tox	HT1080NT lethal
CC(=NNC(=S)N(Cc1ccccn1)Cc1ccccn1)c1cnccn1	13µM	0.581µM	?	?	i	?
Cc1nc(/C=C/c2ccccc2)[nH]c(=O)c1-c1ccccc1	18µM	i	i	?	i	?
OCCN=c1cc(-c2ccccc2)oc2ccc(Cl)cc12	16µM	i	?	?	i	i
Cc1ccc(N=Nc2c(N)[nH]n3c(=O)cc(C)nc23)cc1	23.1µM	i	i	18.4µM	i	i
COc1ccc(S(=O)(=O)N(Cc2nc(-c3cccc(C)c3)no2)C2CCCCC2)cc1	nt	nt	i	nt	i	nt
Clc1ccc(CN=C(Nc2ccccc2)NC2CCCCC2)cc1	?	16µM	?	?	i	21µM
COc1ccc(NC(=O)Nc2nnc(N(C)C3CCCCC3)s2)c(OC)c1	i	nt	11µM	i	i	nt
NC(=O)/C=C\c1cn(-c2ccccc2)nc1-c1ccc2c(c1)OCCO2	15µM	i	i	i	i	i
Cc1ccc2nccc(/C=C/c3ccc(N(C)C)cc3)c2c1	18µM	nt	i	?	i	nt
CCCOc1ccc(C2C(=O)N(C3CCCCC3)CC(=O)N2CCc2ccccc2)cc1OC (configuration not stated)	i	nt	i	i	i	nt
CCN1C(=O)C(CC(=O)Nc2ccc(OC)cc2)N(CCc2ccc(F)cc2)C1=S (configuration not stated)	i	?	?	?	i	?
CN(C)CCNC(=O)C(c1ccccc1)c1ccccc1	i	i	i	i	i	i
CCOC(=O)c1csc(NC(=O)c2ccc(S(=O)(=O)N(C)C)cc2)n1	20.6µM	i	i	i	i	i
Cc1cc(C(=O)COC(=O)c2ccc[nH]c2=O)c(C)n1-c1ccc(Br)cc1	i	i	i	i	i	i
CC(C)c1ccc(NC(=O)CN2C(=O)COc3ccc(S(=O)(=O)N4CCCCCC4)cc32)cc1	nt	nt	?	nt	i	nt
NC(=S)N=Nc1c(O)n(Cc2ccc(Br)cc2)c2ccccc12	4.61µM	3.66µM	?	3.26µM	i	?
COc1ccc(-n2c(SCc3nnc(-c4ccccc4)o3)nnc2-c2ccccc2)cc1	2.3µM	i	i	i	i	i
COc1ccc(OC)c(NC(=O)Nc2nc(C(N)CCc3ccccc3)cs2)c1 (configuration not stated)	?	21µM	?	?	16µM	?
CCOc1ccc(NC(=O)CSc2nnc3c(n2)[nH]c2ccc(S(=O)(=O)N(C)C)cc23)cc1	nt	i	nt	nt	nt	i
COc1ccc(/C=C/C(=O)c2ccc(O)cc2)cc1CN1CCOCC1	?	?	?	16.4µM	i	i
COc1ccc(S(=O)(=O)Nc2ccc(N3CCOCC3)cc2)cc1	i	i	i	i	i	i
CCn1c(SCC(=O)N2CCCC2)nc2ccccc2c1=O	6.51µM	i	i	i	i	i
O=C(CSc1nc(=O)n(Cc2ccco2)c2c1CCC2)NCc1ccc(F)cc1	i	nt	i	i	i	nt
CCCC(=O)Nc1nnc(SCc2cc(=O)n3cccc(C)c3n2)s1	nt	nt	i	nt	i	nt
CCN(c1ccccc1)S(=O)(=O)c1ccc(N)c(OC)c1	23.1µM	?	i	16.4µM	i	?
SMILES	KB-V1 cytotox	HT1080 IDH1KD tx	TGFb inhibitor	KB-3-1 cytotox	HepG2 tox	HT1080NT lethal
Cc1ccc(C(=O)Nc2ccc3c(c2)N(C)C(=O)c2ccccc2S3)cc1	?	nt	?	16µM	i	nt
COc1ccccc1-c1cc(NC=O)c2ncc(-c3cccc(C(C)=O)c3)n2c1	?	?	i	?	i	?
O=c1[nH]cc(CCc2ccccc2)c2ncncc12	nt	i	nt	nt	nt	i
CCCNC(=O)c1ccc(C2SCC(=O)N2Cc2ccccc2)cc1 (configuration not stated)	i	i	?	i	i	i
Cn1c(SCC(=O)Nc2nccs2)nnc1C1CC1	?	i	i	i	i	i
COc1cc(Cl)c(NC2=CC(=O)C(=O)c3ccccc32)c(OC)c1	8.2µM	8.2µM	5.01µM	9.2µM	3.55µM	9.2µM
Cc1ccc(S(=O)(=O)NCC(=O)NCc2ccncc2)cc1	i	i	i	i	i	i
CN(C)CCCN(C(=O)c1ccc2c(c1)CCCC2)c1nc2ccc(F)cc2s1	4.1µM	i	?	i	i	i
CCOC(=O)c1ccc(NC(=O)Cn2c(=O)cc(C)c3c(C)nn(-c4ccc(CC)cc4)c32)cc1	i	nt	i	i	i	nt
COc1ccc(-c2cn(-c3ccc(C)cc3)c(S(=O)(=O)CC(=O)Nc3ccccc3)n2)cc1	i	nt	i	i	i	nt
CCc1cc(C(=O)Nc2c(C)nn(Cc3ccc(C)cc3)c2C)no1	?	nt	i	i	i	nt
Cc1ccc2nc(N=C(N)N)nc(C)c2c1	i	?	?	i	i	?
COc1ccc2c(c1)c[n+](C)c1c3cc(OC)c(OC)cc3ccc21	i	10.3µM	nt	2.91µM	nt	9.2µM
CC(=O)c1ccc(NC(=O)c2ccc(-c3nc(COc4ccc(C)cc4)c(C)o3)cc2)cc1	i	nt	i	i	i	nt
CN(C)CCCNc1oc(/C=C/c2ccc(F)cc2)nc1C#N	nt	nt	nt	nt	i	nt
CCn1c(C(=O)Nc2cc(C)cc(C)c2)cc2sc(Cl)cc21	?	nt	i	i	i	nt
C=CCc1cccc(/C=N/NC(=O)CCC(=O)Nc2ccc(F)cc2)c1O	i	23µM	?	?	i	?
CC(=O)N1CCN(Cc2nc3cc(NC(=O)c4ccccc4Cl)ccc3n2C)CC1	i	i	i	i	i	i
CCOC(=O)CC1(C)NC(=O)c2c(C)sc(C(=O)OCC)c2N1 (configuration not stated)	16.4µM	i	i	i	i	i
COc1ccc(OC)c(C(=O)c2ccc(C(=O)Nc3ccccc3)cc2)c1	23µM	i	i	i	i	i
COc1ccccc1C(=O)Nc1nnc(CCc2ccccc2)s1	?	6.5µM	i	12µM	i	7.3µM
